Results taken from PMC4081100, “A DNA-binding-site landscape and regulatory network analysis for NAC transcription factors in Arabidopsis thaliana”.

What was measured:
Assay in all cases: universal protein binding microarray (PBM); transcription factors of Arabidopsis thaliana; high values mean tight binding
Details in all cases: protein: recombinant; tags: GST; chain copies: 2; dsDNA, one strand shown
GST-ANAC092(1-176) = target: T1, GST-ANAC092(1-176) (Arabidopsis thaliana, UniProt Q9FKA0 1-176)
T1 sequence: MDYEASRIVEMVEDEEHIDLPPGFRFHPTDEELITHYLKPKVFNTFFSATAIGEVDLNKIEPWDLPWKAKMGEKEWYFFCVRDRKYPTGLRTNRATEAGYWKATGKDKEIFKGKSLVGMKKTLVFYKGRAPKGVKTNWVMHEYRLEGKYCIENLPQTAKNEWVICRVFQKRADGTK
Outline: (§1)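 Each value is a normalised enrichment score (E-score) describing binding. The GST-tagged proteins, NAC-domain, full-length or DNA-binding-domain, were induced in cells (zinc-finger proteins with zinc acetate added) and purified on glutathione–Sepharose 4B. They were applied at 200 to 500 nM final, in duplicate, to double-stranded custom all-10-mer Agilent 4 × 180K arrays, and gapped and ungapped 8-mers were scored.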

GST-NTL6(1-168) = GST-NTL6(1-168) (Arabidopsis thaliana, UniProt Q9SCK6 1-168)
Sequence of GST-NTL6(1-168) (Q9SCK6 1-168): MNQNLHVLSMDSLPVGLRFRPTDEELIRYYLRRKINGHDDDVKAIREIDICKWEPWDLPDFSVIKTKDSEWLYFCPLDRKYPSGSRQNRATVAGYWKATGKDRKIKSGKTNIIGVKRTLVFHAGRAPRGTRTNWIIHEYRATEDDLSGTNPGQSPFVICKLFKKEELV
Outline: as §1

GST-ANAC019 NAC domain = target: T2, GST-ANAC019 NAC domain (Arabidopsis thaliana, UniProt Q9C932 14-162)
T2 sequence: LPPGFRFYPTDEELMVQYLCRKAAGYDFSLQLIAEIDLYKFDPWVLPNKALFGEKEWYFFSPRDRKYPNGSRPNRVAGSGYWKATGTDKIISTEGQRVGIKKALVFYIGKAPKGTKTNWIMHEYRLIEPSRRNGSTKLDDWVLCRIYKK
Outline: as §1

GST-ANAC055(1-171) = target: T3, GST-ANAC055(1-171) (Arabidopsis thaliana, UniProt Q9LDY8 1-171)
T3 sequence: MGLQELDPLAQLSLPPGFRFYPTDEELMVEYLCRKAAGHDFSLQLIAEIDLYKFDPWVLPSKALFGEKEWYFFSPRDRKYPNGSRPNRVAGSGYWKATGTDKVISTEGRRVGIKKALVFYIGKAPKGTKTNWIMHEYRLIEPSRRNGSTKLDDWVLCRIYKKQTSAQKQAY
Outline: as §1

GST-ATAF1 NAC domain = target: T4, GST-ATAF1 NAC domain (Arabidopsis thaliana, UniProt Q39013 7-158)
T4 sequence: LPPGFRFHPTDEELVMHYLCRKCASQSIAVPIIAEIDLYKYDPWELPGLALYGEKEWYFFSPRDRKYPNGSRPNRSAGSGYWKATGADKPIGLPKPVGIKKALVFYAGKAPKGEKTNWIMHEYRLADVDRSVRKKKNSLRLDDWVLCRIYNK
Outline: as §1

[1] = target: T5, GST-ANAC092(1-285) full length (Arabidopsis thaliana, UniProt Q9FKA0 1-285)
T5 sequence: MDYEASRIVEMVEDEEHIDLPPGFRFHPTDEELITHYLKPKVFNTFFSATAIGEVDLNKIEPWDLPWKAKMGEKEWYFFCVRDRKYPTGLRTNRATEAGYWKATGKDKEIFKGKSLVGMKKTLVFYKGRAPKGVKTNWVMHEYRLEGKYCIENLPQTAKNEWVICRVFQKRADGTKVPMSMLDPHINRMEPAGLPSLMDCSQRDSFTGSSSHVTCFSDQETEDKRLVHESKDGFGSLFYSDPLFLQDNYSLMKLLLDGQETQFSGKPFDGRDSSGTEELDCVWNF
Outline: as §1

GST-NAP(1-166) = target: T6, GST-NAP(1-166) (Arabidopsis thaliana, UniProt O49255 1-166)
T6 sequence: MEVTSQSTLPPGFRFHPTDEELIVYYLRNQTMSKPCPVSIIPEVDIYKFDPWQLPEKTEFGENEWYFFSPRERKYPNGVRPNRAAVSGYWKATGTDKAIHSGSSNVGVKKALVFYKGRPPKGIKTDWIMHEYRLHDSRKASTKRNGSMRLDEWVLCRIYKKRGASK
Outline: as §1

GST-NST2(1-184) = target: T7, GST-NST2(1-184) (Arabidopsis thaliana, UniProt Q9M274 1-184)
T7 sequence: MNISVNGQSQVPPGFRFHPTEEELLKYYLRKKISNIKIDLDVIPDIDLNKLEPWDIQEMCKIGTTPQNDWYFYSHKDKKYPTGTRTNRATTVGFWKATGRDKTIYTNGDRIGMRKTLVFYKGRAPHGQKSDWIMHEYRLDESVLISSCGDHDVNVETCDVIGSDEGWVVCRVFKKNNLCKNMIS
Outline: as §1

GST-NTL8 NAC domain = target: T8, GST-NTL8 NAC domain (Arabidopsis thaliana, UniProt Q9XIN7 14-156)
T8 sequence: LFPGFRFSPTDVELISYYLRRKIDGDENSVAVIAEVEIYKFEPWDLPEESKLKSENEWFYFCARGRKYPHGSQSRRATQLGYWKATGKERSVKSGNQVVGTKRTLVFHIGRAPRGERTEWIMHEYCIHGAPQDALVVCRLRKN
Outline: as §1

GST-SND1(1-203) = target: T9, GST-SND1(1-203) (Arabidopsis thaliana, UniProt Q9LPI7 1-203)
T9 sequence: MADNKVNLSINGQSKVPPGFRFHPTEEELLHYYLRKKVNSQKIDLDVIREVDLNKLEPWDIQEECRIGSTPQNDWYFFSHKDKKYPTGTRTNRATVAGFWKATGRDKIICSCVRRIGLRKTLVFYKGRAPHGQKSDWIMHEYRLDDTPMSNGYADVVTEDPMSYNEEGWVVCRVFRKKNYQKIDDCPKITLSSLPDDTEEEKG
Outline: as §1

GST-VND3 NAC domain = target: T10, GST-VND3 NAC domain (Arabidopsis thaliana, UniProt Q9FH59 12-162)
T10 sequence: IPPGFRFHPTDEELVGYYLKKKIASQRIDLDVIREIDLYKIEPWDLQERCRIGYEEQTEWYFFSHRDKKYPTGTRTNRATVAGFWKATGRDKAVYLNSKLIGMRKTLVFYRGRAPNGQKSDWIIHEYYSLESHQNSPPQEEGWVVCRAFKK
Outline: as §1

GST-VND7 NAC domain = target: T11, GST-VND7 NAC domain (Arabidopsis thaliana, UniProt Q9C8W9 9-158)
T11 sequence: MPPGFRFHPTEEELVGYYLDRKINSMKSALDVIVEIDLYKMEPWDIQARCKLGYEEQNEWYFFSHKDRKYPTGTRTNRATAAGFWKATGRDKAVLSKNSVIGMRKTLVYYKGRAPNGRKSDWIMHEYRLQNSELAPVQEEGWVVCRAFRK
Outline: as §1

Sequence	binding signal (GST-ANAC092(1-176))	binding signal (GST-NTL6(1-168))	binding signal (GST-ANAC019 NAC domain)	binding signal (GST-ANAC055(1-171))	binding signal (GST-ATAF1 NAC domain)	binding signal [1]	binding signal (GST-NAP(1-166))	binding signal (GST-NST2(1-184))	binding signal (GST-NTL8 NAC domain)	binding signal (GST-SND1(1-203))	binding signal (GST-VND3 NAC domain)	binding signal (GST-VND7 NAC domain)
ACGTAATA	0.425 E-score	0.176 E-score	0.351 E-score	0.375 E-score	0.276 E-score	0.434 E-score	0.346 E-score	0.298 E-score	0.142 E-score	0.387 E-score	0.377 E-score	0.273 E-score
CCACGTAA	0.359 E-score	0.0826 E-score	0.432 E-score	0.37 E-score	0.306 E-score	0.393 E-score	0.308 E-score	0.157 E-score	0.167 E-score	0.0962 E-score	0.326 E-score	0.341 E-score
TGCCGTAA	0.432 E-score	0.114 E-score	0.448 E-score	0.408 E-score	0.436 E-score	0.433 E-score	0.402 E-score	0.328 E-score	0.324 E-score	0.457 E-score	0.437 E-score	0.449 E-score
AGGGAAAA	0.22 E-score	0.201 E-score	0.131 E-score	0.111 E-score	0.187 E-score	0.0865 E-score	0.117 E-score		0.416 E-score	0.115 E-score	0.0874 E-score	0.192 E-score
TAAGTTAA	0.191 E-score	0.418 E-score	0.132 E-score	0.0747 E-score	0.157 E-score	0.3 E-score		0.184 E-score		0.297 E-score	0.188 E-score	0.0557 E-score
CGAAGTAA	0.199 E-score	0.448 E-score	0.128 E-score	0.143 E-score	0.23 E-score	0.279 E-score		0.223 E-score	0.416 E-score	0.303 E-score	0.138 E-score	0.19 E-score
GTAAGGAA	0.259 E-score	0.486 E-score	0.23 E-score	0.193 E-score	0.239 E-score	0.29 E-score	0.268 E-score	0.271 E-score	0.392 E-score	0.35 E-score	0.231 E-score	0.236 E-score
GTTTCTTA	0.226 E-score	0.435 E-score	0.141 E-score	0.185 E-score	0.257 E-score	0.313 E-score		0.311 E-score	0.28 E-score	0.33 E-score	0.16 E-score	0.0761 E-score
ACGCAAGT	0.424 E-score	0.121 E-score	0.277 E-score	0.295 E-score	0.295 E-score	0.444 E-score	0.356 E-score	0.291 E-score	0.0671 E-score	0.406 E-score	0.375 E-score	0.366 E-score
TTAAGTAA	0.236 E-score	0.48 E-score	0.198 E-score	0.0996 E-score	0.168 E-score	0.3 E-score		0.258 E-score	0.34 E-score	0.403 E-score	0.17 E-score	0.135 E-score
AAGTTACC	0.365 E-score	0.308 E-score	0.155 E-score	0.0803 E-score	0.142 E-score	0.417 E-score	0.114 E-score	0.288 E-score	0.376 E-score	0.37 E-score	0.146 E-score	0.0773 E-score
GTTAAGCA	0.131 E-score	0.408 E-score	0.0907 E-score	0.0654 E-score	0.119 E-score	0.153 E-score		0.209 E-score		0.223 E-score	0.143 E-score	0.0676 E-score
GTTTCGTA	0.375 E-score	0.0501 E-score	0.0919 E-score	0.15 E-score	0.173 E-score	0.405 E-score	0.185 E-score	0.163 E-score	0.0561 E-score	0.318 E-score	0.293 E-score	0.124 E-score
CTTACGCA	0.359 E-score	0.0871 E-score	0.265 E-score	0.199 E-score	0.187 E-score	0.389 E-score	0.243 E-score	0.278 E-score	0.111 E-score	0.429 E-score	0.255 E-score	0.295 E-score
